# About 79,000 compounds went through this panel and 15% of them were active in at least one assay; those are over-represented in the sample as a whole. A number with no mark means an inactive call. Calls of active or inactive are those of the source. Cut-off read from the data, not from the text of the source: active = growth inhibition above about 70%; inactive = the rest.
# How the values were obtained:
# [1] = NCI Yeast Anticancer Drug Screen. Data for the rad50 strain (AID 155);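 note: 0% = growth of vehicle-only cultures of the same strain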; conditions: S. cerevisiae rad50 strain growth inhibition; at 50.0 µM; stronger effect = higher value
# Summary of the method: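 Growth of the mutant yeast was measured after compound exposure and referenced to vehicle-treated cultures.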
# [2] = NCI Yeast Anticancer Drug Screen. Data for the mec2-1 strain (AID 157); conditions: S. cerevisiae mec2-1 strain, at 50.0 µM, stronger effect = higher value
# Summary of the method: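 Growth inhibition is read against vehicle-treated controls after compound exposure of the mec2-1 yeast strain, which is defective in DNA damage repair or cell cycle control.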
# [3] = NCI Yeast Anticancer Drug Screen. Data for the sgs1 mgt1 strain (AID 161);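 note: 0% = growth of cultures given vehicle only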; conditions: S. cerevisiae sgs1 mgt1 strain, at 50.0 µM, stronger effect = higher value
# Summary of the method: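 Percent growth inhibition was derived by comparing compound-exposed mutant yeast with vehicle-exposed cultures. The strain carries alterations in DNA damage repair.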
# [4] = NCI Yeast Anticancer Drug Screen. Data for the cln2 rad14 strain (AID 165);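 note: 0% = growth equal to vehicle treated cultures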; conditions: S. cerevisiae cln2 rad14 strain, at 50.0 µM, stronger effect = higher value
# Summary of the method: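 Growth inhibition, relative to vehicle-treated controls, is the read-out. The test organism is a yeast strain with defined genetic alterations, cln2 rad14.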
# [5] = NCI Yeast Anticancer Drug Screen. Data for the bub3 strain (AID 167); conditions: S. cerevisiae bub3 mutant strain, at 50.0 µM, stronger effect = higher value
# Summary of the method: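 Whole-cell yeast assay. The mutant strain was incubated with compounds, and growth inhibition was determined by comparison with vehicle-treated cells.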
# [6] = NCI Yeast Anticancer Drug Screen. Data for the mlh1 rad18 strain (AID 175); conditions: S. cerevisiae mlh1 rad18 strain growth inhibition; at 50.0 µM; stronger effect = higher value
# Summary of the method: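 Cells of a genetically altered yeast strain, deficient in DNA damage repair, were treated with compound. Their growth was then compared with that of vehicle-treated cultures to give inhibition.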
SMILES,growth inhibition [1],growth inhibition [2],growth inhibition [3] [%],growth inhibition [4],growth inhibition [5] [%],growth inhibition [6] [%]
CS(=O)(=O)OCc1nnn(-c2ccccc2)c1COS(C)(=O)=O,7.2%,-9.1%,-3.5,-40.5%,11.5,-11.7
CC1(CN2CCCCC2)COC(c2ccccc2)(c2ccccc2)OC1,-8.1%,-8.85%,-13.6,-36.1%,5.75,-0.9
O=C(O)CC(SSCc1ccccc1)C(=O)O (stereo unspecified),5.1%,16.6%,-4.15,-12.2%,12.7,20.8
CC(C)(C)OC(=O)N/N=C(/N)Cc1ccccc1,-36.2%,-3.65%,-18.4,6.5%,6.4,5.55
O=C(CC(=O)C1CCOC1=O)C(=O)Nc1cccc(Cl)c1 (stereo unspecified),-13.8%,-8.55%,5.5,-10.7%,-12,21.4
CCCCCCCCCCCCCCCC(=O)NC(CCCCN)C(=O)NC(CCCCN)C(=O)OCC (stereo unspecified),77.9% (active),97% (active),68.9,94.5% (active),47.4,65.5
CC(NS(=O)(=O)c1cccc(C(=O)O)c1)c1ccccc1 (stereo unspecified),10.3%,-14.5%,0.3,-38.4%,3.25,-0.05
CCCCNS(=O)(=O)c1ccccc1,7.95%,-18.1%,-59.6,9.65%,1.6,20.4
COC(=O)CN(C(=O)c1ccc(OC(C)=O)cc1)c1ccccc1,4.25%,23.3%,-6.7,9.1%,3.45,-28.1
CC(C)CCC[C@@H](C)[C@H]1CC[C@H]2[C@@H]3CC=C4C[C@@H](Cl)CC[C@]4(C)[C@H]3CC[C@]12C,-3.75%,-13.8%,-20,-2.8%,-8.9,-0.35
CCOC(=O)c1cc2cc([N+](=O)[O-])ccc2[nH]1,10%,9.5%,0,5.65%,-7.2,16.4
Cc1ncc([N+](=O)[O-])n1CCNC(=O)CCCCn1ccnc1[N+](=O)[O-],5%,-3.75%,-8.6,15.1%,7.15,-45
CC1(C)CC(=NNC(N)=S)CC(C)(C)N1,1.3%,-7.2%,14.3,-51.9%,-16.2,-0.95
COC(=O)C(C(=O)C(=O)Nc1ccc([N+](=O)[O-])cc1[N+](=O)[O-])c1nc2ccc(Cl)cc2[nH]c1=O (stereo unspecified),10.2%,10.6%,39,20.2%,12.5,25.5
c1cn(C23C4C5C6C4C2C6C53)cn1 (stereo unspecified),2.65%,-11.2%,2.5,18.1%,-6,15.9
O=C(O)C1SCCS1,15.4%,14.7%,19.1,21.8%,22.1,12.8
CC(=O)/C(=C/c1ccco1)CC(=O)O,-15.1%,-22.1%,-12.9,4.05%,-18.4,-5
NC1CC(=O)N(Cc2ccccc2)C1=O (stereo unspecified),5.75%,-7.9%,-9.8,-11.6%,-0.25,2.4
CC1CC(=O)c2c(O)ccc(O)c21 (stereo unspecified),-6.1%,-3.65%,-8.9,-17.4%,-8.15,12.2
O=Cc1c(Cl)c(Cl)c(Cl)c(Cl)c1Cl,-2.3%,6.3%,16.9,-39.6%,4.6,51.1
Cn1c(=N)n(CC(=O)NC23CC4CC(CC(C4)C2)C3)c2ccccc21,11.8%,-15.4%,-26.9,2.75%,2.2,-11.6

SMILES,growth inhibition [1],growth inhibition [2],growth inhibition [3] [%],growth inhibition [4],growth inhibition [5] [%],growth inhibition [6] [%]
O=C(O)CC1CCCNC1 (stereo unspecified),-11.3%,1.95%,-13.7,-18.6%,-16,-16.3
CCOC(=O)C(=CNC(=S)Nc1cc(C)ccc1C)C(=O)OCC,-12.8%,-38.5%,-14.1,-19.1%,-16.7,-1.85
O=C(NN(C(=O)c1ccc([N+](=O)[O-])cc1)c1ccccc1)c1ccc([N+](=O)[O-])cc1,3.1%,14.2%,14.1,21.4%,12.8,13.2
O=C(NNC(=O)C(F)(F)F)C(F)(F)F,0.55%,-3.4%,-5.1,-10%,-12.8,-2
CCCCCCCCCCCCCC(=O)OC,27.6%,15.3%,16.5,-9.3%,-1.4,31.4
NCCCn1[nH]c(=O)c2ncccc2c1=O,-60.1%,-28.8%,-11.7,-91.5%,-21.6,-18.7
Cn1c(C=O)cc2c(Cl)nccc21,-35.5%,-17.4%,-11.8,-54.9%,-10.1,-1.15
N#CC1(c2ccccc2)OC1(C#N)c1ccccc1 (stereo unspecified),3.1%,-14.6%,-4.8,-22.2%,-11.2,-7.6
O=C(Nc1cc(Cl)ccc1Cl)Oc1ccc(Cl)cc1C(=O)c1ccccc1,-45%,-10.4%,-37.8,-16.8%,-35.4,-56.9
O=C1C/C(=C\c2cccc([N+](=O)[O-])c2)C(=O)N1,9.7%,11.3%,-5.4,-11.3%,-2.8,-3.2
CCCCC(CC)(CO)CCC (stereo unspecified),-8.75%,-19%,-13.7,2.55%,-9.45,4
COC(=O)N/N=C/c1c[nH]c2ccccc12,-5.15%,-17.6%,-9.65,-97%,-17.4,-24.6
COC(=O)c1ccccc1-n1c(-c2ccc([N+](=O)[O-])cc2)csc1=NC(=O)c1cccc([N+](=O)[O-])c1,-2.15%,-2.15%,19.4,-1.05%,-1.15,12.7
CCC(C(N)=O)C(N)=O,-20.1%,-27.9%,-34.5,15.8%,-1.3,-6.1
O=c1c(C(=Nc2ccccc2)c2ccccc2)c[nH]n1-c1ccccc1,-10.5%,6.9%,-6,17.6%,-15.6,-12.1
COC(=O)CC(NC(=O)OCc1ccccc1)C(=O)NCC(=O)NCC(=O)O (stereo unspecified),15.8%,12.7%,-5.65,14.3%,-4.7,2.5
COC1=CCC2=C(CCO2)C1,5.3%,0.35%,-6.9,-18.5%,-7.1,1.1
COc1ccc(C(=O)c2ccccc2)c(OC(=O)Nc2ccc(Cl)cc2)c1,14.8%,-3.4%,14.9,3.8%,12.6,16.6
O=C1CCc2ccccc2-c2ccccc21,17.9%,5%,-12.1,-32%,-5.3,5.4
CCCCC(NC(=O)c1cnc2ccccc2n1)C(=O)O (stereo unspecified),22.2%,14%,15.3,4.6%,22.3,31.6
